# GSIS activator – GLuc luminescence reporter in INS-1E cells, primary screen for activators of glucose-dependent secretion of insulin. activation, % at 16.6 µM. 0.61% of 370,000 active. INS-1E GLuc reporter insulin secretion, 2-3 h;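 active means lowest replicate activation of at least 40%, so every replicate reaches that level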;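 further: 0% = median of neutral control wells and 100% = median of IBMX positive control wells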
# SIRT5 block – SIRT5 desuccinylase inhibitors, primary screen, biochemical, fluorescence imaging, single point, set 5; NAD-dependent protein deacylase sirtuin-5, mitochondrial (Homo sapiens), Q9NXA8; Purified SirT5, succinyl-peptide AMC, trypsin-coupled fluorescence; inhibition, % at 15 µM; 1.1% of 330,000 active; AID 652115, 2013; in the data active means inhibition above about 15%
# Target sequence (Q9NXA8 whole entry, looked up): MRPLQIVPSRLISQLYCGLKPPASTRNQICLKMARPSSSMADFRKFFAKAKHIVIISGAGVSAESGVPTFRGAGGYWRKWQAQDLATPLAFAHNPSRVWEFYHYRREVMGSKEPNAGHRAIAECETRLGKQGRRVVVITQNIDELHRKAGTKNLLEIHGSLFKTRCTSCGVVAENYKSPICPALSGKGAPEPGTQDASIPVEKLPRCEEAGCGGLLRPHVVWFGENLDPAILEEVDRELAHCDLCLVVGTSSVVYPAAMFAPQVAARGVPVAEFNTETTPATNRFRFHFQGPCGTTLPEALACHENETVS
# CASP6 VEID inh – human caspase-6 inhibitors, primary screen, biochemical, VEID-R110 fluorescence, single point, set 2 | AID 686996, 2013 | 0.53% of 350,000 active | P55212 | inhibition, % at 12.5 µM | purified caspase-6, Z-VEID-R110 cleavage fluorescence;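 active means mean inhibition across replicates at least about 35%, with every replicate also reaching that limit, limit read from the data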;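 further: 0% = median of neutral control wells and 100% = no fluorescence left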
# ERAP1 inh – human ERAP1 aminopeptidase inhibitors, primary screen, biochemical, single point, plate reader. Endoplasmic reticulum aminopeptidase 1 (Homo sapiens), Q9NZ08. recombinant ERAP1, Leu-AMC fluorescence, 60 min. inhibition, % at 10.7 µM. 0.15% of 340,000 active. AID 652197, 2013;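 active means mean replicate inhibition of at least 30%, or all replicates individually reaching that 30% level; inactive means mean below 30% and not every replicate reaching it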;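 further: 0% = neutral control wells and 100% = L-leucinethiol positive control wells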
# FGF22 binding – binders of human FGF22 protein, primary screen, FGF22 synaptogenesis inhibitor project, biophysical, thermal shift, single point; recombinant FGF22 thermal shift, SYPRO orange fluorescence; percent of sucrose octasulfate shift, DMSO zero; Fibroblast growth factor 22 (Homo sapiens), Q9HCT0; 1.5% of 340,000 active; activity (Tm shift, normalised), % at 9.99 µM; AID 651658, 2012;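 active means mean Tm shift, scaled 0 neutral to 100 positive control, at about 1.3% or above, every replicate too, limit read from the data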
# The depositor's hits bear a star; / = no result shown. Compounds with a hit are over-represented: about 3.3% of the library has one in this group of screens.
SMILES,GSIS activator,SIRT5 block,CASP6 VEID inh,ERAP1 inh,FGF22 binding
COc1ccc(NC(=O)C(CC(=O)O)Cc2ccc(C)cc2)cc1 (centres undefined),-1.8,-0.4,-4.9,4.3,43.2*
CC(C)C#Cc1ccc2c(c1)O[C@@H](CN(C)Cc1ccccc1)[C@@H](C)CN([C@@H](C)CO)S2(=O)=O,-12.4,16.9*,-0.3,1.7,0.0
Cc1nnc2n1N=CC=C(c1ccccc1)S2,41.4*,-2.3,4.5,0.0,/
CCOCc1c(C(=O)Nc2ccc(OC)nc2)oc2ccccc12,8.7,-0.7,0.3,54.6*,0.2
CSS(=O)(=O)c1cccc2cccnc12,-3.5,-1.7,-2.5,85.1*,-0.1
CCOc1ncccc1C(=O)Nc1nnc(C2CC2)s1,32.5,-7.4,-1.9,-2.4,43.9*
NS(=O)(=O)c1ccc(N/N=C/c2ccc(O)c(O)c2O)c([N+](=O)[O-])c1,-19.1,16.2*,68.2*,0.8,0.3
C[C@@H]1CCCCO[C@@H](CN(C)Cc2ccc(C(F)(F)F)cc2)[C@@H](C)CN([C@@H](C)CO)C(=O)c2cc(NS(=O)(=O)c3cccs3)ccc2O1,-19.3,18.6*,-2.1,1.2,0.3
O=C(NC(=S)Nc1cccc2[nH]ncc12)c1ccccc1,158.6*,-2.1,1.5,-4.1,0.2
COc1cc(/C=N/NC(=O)CCn2nc(C)cc2C)ccc1O,/,-1.1,-1.9,-0.5,-0.2
CO[C@@H]1CN(C)C(=O)c2cc(NS(=O)(=O)c3cn(C)cn3)ccc2OC[C@H](C)NC[C@H]1C,13.8,-0.4,2.6,-0.5,0.5
O=C1N(c2ccccc2)c2ccccc2C1(O)C(F)(F)F (centres undefined),-2.6,-1.6,1.8,1.0,-0.2
CCOC(=O)c1c(C)[nH]c(C(=O)CN2C(=O)NC(C)(CC(C)C)C2=O)c1C (centres undefined),-7.9,-4.6,-0.2,-0.4,43.7*
COc1ccc2oc(C(=O)Nc3nc4ccc(S(C)(=O)=O)cc4s3)c(C)c2c1,3.3,-1.9,0.1,-1.3,-0.5
CCOC(=O)c1c(C)[nH]c(C)c1S(=O)(=O)NCC1CCN(Cc2cccc(Cl)c2)CC1,4.1,16.0*,-10.4,0.4,-0.3
CC1=NC(C#N)=C(C#N)NC(C)(C)C1,-3.7,-0.3,-2.4,-1.7,-0.1
O=C(CCCN1C(=O)/C(=C\c2ccccc2)SC1=S)Nc1ccc(O)cc1C(=O)O,0.4,-1.1,/,36.0*,/
CCCC[n+]1ccn(C2=C([O-])c3ccccc3C(=O)/C2=N\S(=O)(=O)c2ccc(Br)cc2)c1,3.6,-0.5,0.6,-0.4,-0.1
Cc1cccc(/C(N)=N/OC(=O)COc2ccc(Cl)cc2)c1,-6.9,35.4*,0.3,4.1,0.0
C[C@@H]1CN([C@H](C)CO)C(=O)c2cc(NS(=O)(=O)c3cccs3)ccc2O[C@@H]1CN(C)Cc1ccc(Cl)c(Cl)c1,-40.1,3.9,0.8,-3.8,-0.3
COc1cccc2c1C(=O)C=C(C)C2=O,-13.4,-6.7,3.3,-0.6,-0.1
Cc1ccc(C2=NOC(=O)/C2=C\c2ccc(C)o2)cc1,/,-0.3,40.7*,0.0,0.1
Fc1cccc(NC(=S)NCCc2ccccc2)c1,-7.4,-3.8,-0.2,-3.6,1.7*
Cc1c(NC(=S)N/C(=N/S(=O)(=O)c2ccccc2)c2ccccc2)c(=O)n(-c2ccccc2)n1C,43.5*,1.8,-0.2,3.0,0.3
N#C[C@H]1[C@@H](c2ccccc2-c2ccccc2F)[C@@H](CO)N1C(=O)C1CCOCC1,5.7,/,0.6,1.1,0.0
COc1ccc(/C=N/NC(=O)c2ccncc2)cc1Cn1nc([N+](=O)[O-])c(Br)c1C,-15.5,19.8*,12.1,-0.9,-0.5
C[C@H](NC(=O)C[C@H]1C[C@@H]2c3cc(NC(=O)C4CCOCC4)ccc3O[C@@H]2[C@H](CO)O1)c1ccccc1,15.5,-2.4,1.8,-2.5,-0.2
O=C(CCN1CCCCC1)N[C@H]1CC[C@H](CC(=O)N2CCC(Cc3ccccc3)CC2)O[C@@H]1CO,-4.4,38.5*,1.7,1.8,0.0
COc1ccc(CCN(C)Cc2c(O)ccc3cc(Br)ccc23)cc1OC,7.0,-4.1,-2.0,-3.3,-1.0
